TRHR agonist – qHTS for Small Molecule Agonists and Allosteric Enhancers of Human TRH Receptor: Primary Screen for Agonists. Thyrotropin-releasing hormone receptor (Homo sapiens), P34981. TRHR cells, calcium flux fluo-8, FDSS agonist mode. activation, % at 2 µM. 360,000 compounds, 0.18% hits
Target sequence (P34981 whole entry, looked up): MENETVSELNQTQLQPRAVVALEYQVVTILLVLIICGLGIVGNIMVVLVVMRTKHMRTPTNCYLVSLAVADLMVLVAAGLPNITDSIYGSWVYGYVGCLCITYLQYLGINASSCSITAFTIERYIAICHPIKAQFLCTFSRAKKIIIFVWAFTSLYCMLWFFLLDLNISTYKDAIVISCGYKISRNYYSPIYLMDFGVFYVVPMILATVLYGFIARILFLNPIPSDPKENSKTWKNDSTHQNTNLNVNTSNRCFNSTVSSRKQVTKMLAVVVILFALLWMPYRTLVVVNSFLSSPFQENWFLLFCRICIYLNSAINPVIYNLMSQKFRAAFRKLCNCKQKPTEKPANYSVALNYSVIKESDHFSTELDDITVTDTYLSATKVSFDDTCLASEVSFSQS
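Agonist-mode FDSS calcium read (Ex 480/Em 530, 1 s cycles) in 1536-well TRHR cells with fluo-8 dye, after 10-cycle baseline and 23 nL compound addition; TRH at EC20 (10 nM final) added afterwards for the enhancer phase.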
D1 PAM – Potentiators of Human D1 Dopamine Receptor: qHTS. D(1A) dopamine receptor (Homo sapiens), P21728. HEK293 TREx D1 cells, calcium flux, dopamine EC20 potentiation. potentiation, % at 10 µM. 360,000 compounds, 0.036% hits. AID 504651, 2011; in the data active = potentiation above about 30%
TRHR PAM – qHTS for Small Molecule Agonists and Allosteric Enhancers of Human TRH Receptor: Primary Screen for Enhancers | TRHR cells, fluo-8 calcium fluorescence, EC20 TRH enhancement | 360,000 compounds, 0.66% hits | enhancement, % at 2 µM | AID 493056, 2011; in the data active = enhancement above about 30%
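Enhancer read-out: after compound pinning and an initial kinetic agonist-mode read, an EC20 of TRH (10 nM final) was injected and fluo-8 calcium signal (Ex 480/Em 530) followed at 1 s/cycle for 100 cycles in TRHR-expressing cells.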
D1 ag – Allosteric Agonists of the Human D1 Dopamine Receptor: qHTS; 360,000 compounds, 1% hits; activation, % at 2 µM; HEK293 T-REx D1 cells, calcium flux, agonist mode
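Tetracycline-induced HEK293 TREx D1 cells, force-coupled to calcium signalling, were dye-loaded with a no-wash calcium kit. Compound was pin-added after a 10 s baseline. Fluorescence was read kinetically at 1 cycle/s for 180 s, with calcium rises flagged as agonism.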
Glioma ERSR ind – qHTS for Inducers of the Endoplasmic Reticulum Stress Response (ERSR) in Human Glioma: qHTS. Potency, µM, most hits filed as activators. U87-MG GRP78 promoter luciferase reporter, 16 h. 420,000 compounds, 0.02% hits; active = well fitted activation curve with a large enough effect; inconclusive = small, poorly fitted or top-dose-only effect; inactive = no such curve, though single readings can be large or run the other way; note: series mostly up to about 76 µM; nearly all actives have a fitted effect of over 35% in size
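Stably transfected U87-MG human glioma cells carrying a GRP78-based luminescent sensor were seeded at 1000 cells/well, pin-dosed with compounds and incubated 16 h. Luciferase reagent was then added, and end-point luminescence was read after 10 min at room temperature.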
D1 antagonist – Antagonist of Human D 1 Dopamine Receptor: qHTS. HEK293 TREx D1 cells, calcium flux, dopamine EC80; active compounds read low. activity change, negative = inhibition, % at 10 µM. 360,000 compounds, 3.2% hits; in the data active = activity change below about -30%
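Tetracycline-induced HEK293 Trex D1 cells, force-coupled to calcium, dye-loaded; compounds added and read 180 s, then EC80 dopamine added and calcium flux tracked kinetically another 180 s.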
Hits are given with their value; . = inactive; ? = inconclusive; / = not tested or not shown. A selection: hits, their analogues and other compounds. The true share with any hit is near 4%. Cut-off read from the data, not from the text of the source, unless noted: active = activation above about 30%; inactive = the rest.

SMILES	TRHR agonist	D1 PAM	TRHR PAM	D1 ag	Glioma ERSR ind	D1 antagonist
COc1ccc(Nc2ncnc3ccccc23)cc1	.	.	.	.	.	.
CC1(C)SC(=S)N(Cc2ccc3c(c2)OCO3)C1N(O)C(=O)NC1CCCCC1 (configuration not stated)	.	.	.	.	.	.
CN1CCN(C(=O)c2ccc(-c3cccs3)s2)CC1	.	.	.	.	.	.
Cc1ccc(OCC(=O)Nc2cccc(S(=O)(=O)NC3=NCCCCC3)c2)cc1C	.	.	.	.	.	.
COCCNCCOCCOc1ccc(Cl)c(C)c1	.	.	.	32	.	/
CC(=O)c1ccc(OCc2cc(C(=O)N(C)C3CCOC3)no2)cc1 (configuration not stated)	.	.	.	.	.	.
O=C(COC(=O)CC(c1ccccc1)c1ccccc1)NCc1ccc(Cl)cc1	.	.	.	.	.	-34
O=S(=O)(c1cccc2ccccc12)n1nnc2ccccc21	.	.	.	.	.	/
COc1cccc(N=Cc2c[nH][nH]c2=O)c1	.	.	.	.	.	-31
CC(=O)C1=NOC2C(=O)N(c3ccc(Cl)cc3)C(=O)C12 (configuration not stated)	.	.	.	50	.	.
C1=C(c2ccccc2)CCN(c2ncnc3nc[nH]c23)C1	.	.	.	.	.	-66
Cc1csc(=O)n1CC(=O)OCC(=O)Nc1ccc(F)c(F)c1	.	.	33	.	.	.
COc1ccc(OC)c(CCNc2ncnc3onc(-c4ccc(Cl)cc4)c23)c1	.	.	.	.	.	.
Cc1c(Cl)c([N+](=O)[O-])nn1CCCC(=O)Nc1cccc(Cl)c1Cl	.	.	.	.	.	.
O=C(CCN1CCN(c2ccccc2F)CC1)Nc1ccccc1F	.	.	.	.	.	.
COc1ccc(S(=O)(=O)N2CCOCC2)cc1NC(=O)COC(=O)C1COc2ccccc2O1 (configuration not stated)	.	.	.	.	.	.
O=C(NCCCN1CCOCC1)c1cccs1	.	.	.	.	.	-35
Cc1ccc(C(=O)C(C)Oc2cccc(NC(=O)c3ccco3)c2)cc1 (configuration not stated)	.	.	.	42	.	.
CC(=O)Nc1ccc(CC(=O)O)cc1	.	.	.	47.2	.	.
O=S(=O)(c1ccccc1)N1CCN(C(=S)NCCCN2CCOCC2)CC1	.	.	.	.	.	-46
Cc1nn(-c2ccccc2)c2sc(C(=O)Nc3ccc(Cl)cc3Cl)cc12	.	.	.	.	/	-83
O=C1CS/C(=N/N=C2CCCC2)N1	.	.	.	.	.	-48
Cc1ccc(N2CCN(/N=C/c3ccccc3[N+](=O)[O-])CC2)cc1	.	.	.	.	.	.
CN1CCN(S(=O)(=O)c2ccccc2)C(c2ccccc2)C1 (configuration not stated)	/	/	/	/	.	/
Cc1nc(NCc2ccco2)c(C#N)c2c1COC(C)(C)C2	.	.	.	.	.	.
SMILES	TRHR agonist	D1 PAM	TRHR PAM	D1 ag	Glioma ERSR ind	D1 antagonist
O=C(CC1N=C2c3ccccc3N=C(SCC(=O)Nc3ccc(F)cc3)N2C1=O)NCc1ccc2c(c1)OCO2 (configuration not stated)	.	.	.	.	.	.
CC(C)CN1C(=O)c2ccc(C(=O)Nc3ccc(O)cc3C(=O)O)cc2C1=O	.	.	.	.	.	-76.4
COc1ccc(CNC(=O)c2ccccc2SC)cc1	.	.	.	.	.	.
O=C(Nc1ccc(F)c(F)c1)c1ccc(F)c(S(=O)(=O)N2CCOCC2)c1	.	.	.	.	/	-33
CNc1cncc(-c2ccc(OC)c(OC)c2)n1	/	/	/	/	.	/
COc1ccccc1CNC(=O)C1CCCN(S(C)(=O)=O)C1 (configuration not stated)	.	.	.	.	.	.
CCCCCC(=O)Cc1cc(O)cc(O)c1C(=O)Oc1cc(CC(=O)CCCCC)c(C(=O)O)c(OC)c1	/	/	/	/	.	/
COc1ccc(NC(=O)Nc2ccc(F)c(Cl)c2)cc1	.	.	.	.	.	-49.0
COc1ccc(/C=C2\CCC/C(=C\C=N\N(C)C)C2=O)cc1	.	.	.	.	.	-35
Cc1cc(N/N=C/c2ccc(O)c(C)c2O)nc(-c2ccccc2O)n1	.	.	.	.	.	-32
C=Cc1ccc(Cn2c(=O)cc(C)c3c(C)nn(C)c32)cc1	.	.	.	51	.	.
COc1cc(-n2nc(C)c3c2OC(N)=C(C#N)C3c2ccccc2)c(Cl)c(Br)c1O (configuration not stated)	.	.	.	.	.	.
O=C1c2ccccc2NC(c2ccccc2O)N1Cc1ccco1 (configuration not stated)	/	/	/	/	.	/
CC(=O)Nc1ccc(OCc2nnc(-c3ccccc3)o2)cc1	.	.	.	.	.	-47.6
COc1ccc([N+](=O)[O-])cc1NC(=O)CCN1CCN(C)CC1	.	.	.	.	.	.
CC1CCCCN1c1c(S(=O)(=O)c2ccc(Cl)cc2)cnc2ccccc12 (configuration not stated)	.	.	.	.	.	.
Oc1ccc(-c2csc(-c3c[nH]c4ccccc34)n2)c(O)c1	.	.	39.7	.	.	.
COc1ccc(CCNC(=S)NC(=O)c2ccccc2)cc1C	.	.	.	.	.	-33.1
Cn1nnnc1SCC(=O)N1CCN(C(=O)c2ccco2)CC1	.	.	.	.	.	-38.1
CC(C)(C)N(Cc1ccccc1)C(=O)COC(=O)CNC(=O)c1ccco1	.	.	.	.	.	.
Cc1ccc(C)c(NC(=O)C(=O)NCCCN2CCOCC2)c1	.	.	.	.	.	.
Cc1cc(=O)n(Cc2ccccc2)c2c1c(C)nn2-c1ccccc1	.	.	.	.	.	.
CN1c2ccc(Cl)cc2C(=O)NC1C1CC=CCC1 (configuration not stated)	.	.	.	.	.	.
Cc1nn(CCCC(=O)NCc2ccc(F)cc2)c(C)c1[N+](=O)[O-]	.	.	30	.	.	.
COc1cccc(CN(C(=O)Cc2c[nH]c3ccccc23)C(C(=O)NC2CCCCC2)c2cccs2)c1 (configuration not stated)	.	.	.	.	.	.

Source: PubChem
